High-throughput results from PubChem BioAssay.
Compounds with a hit are over-represented: about 2.4% of the library has one in this group of screens.
WRN inhibitor: blocks human WRN helicase | Q14191 | AID 651768 | WRN helicase unwinding, fluorescent forked duplex, kinetic | 360,000 compounds, 0.46% hits | Potency, µM (doses to about 114 µM), for inactives: at the top dose activity change, negative = inhibition, actives largely listed as inhibitors; also: potency is read from the fitted curve at half-maximal effect; % is scaled to controls: 0 for no effect and ±100 for the full control effect; nearly all actives have a fitted effect of over 55% in size
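Kinetic fluorescence helicase assay: unwinding of a quenched forked DNA duplex (100 nM final) with 2 mM ATP final raises red fluorescence (525/598 nm). Compounds sat 15 min at room temperature with 20 nM WRN beforehand.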
Pol eta inh-1: inhibitors of human DNA polymerase eta; Potency, µM (top dose mostly 114 µM), without a hit: top-dose activity change, negative = inhibition, hits mostly inhibitors; 390,000 compounds, 1.2% hits; Q9Y253; recombinant Pol eta, fluorescent DNA replication assay; also: potency is read from the fitted curve at half-maximal effect; % is scaled to controls: 0 for no effect and ±100 for the full control effect
Target sequence (Q9Y253 whole entry, looked up): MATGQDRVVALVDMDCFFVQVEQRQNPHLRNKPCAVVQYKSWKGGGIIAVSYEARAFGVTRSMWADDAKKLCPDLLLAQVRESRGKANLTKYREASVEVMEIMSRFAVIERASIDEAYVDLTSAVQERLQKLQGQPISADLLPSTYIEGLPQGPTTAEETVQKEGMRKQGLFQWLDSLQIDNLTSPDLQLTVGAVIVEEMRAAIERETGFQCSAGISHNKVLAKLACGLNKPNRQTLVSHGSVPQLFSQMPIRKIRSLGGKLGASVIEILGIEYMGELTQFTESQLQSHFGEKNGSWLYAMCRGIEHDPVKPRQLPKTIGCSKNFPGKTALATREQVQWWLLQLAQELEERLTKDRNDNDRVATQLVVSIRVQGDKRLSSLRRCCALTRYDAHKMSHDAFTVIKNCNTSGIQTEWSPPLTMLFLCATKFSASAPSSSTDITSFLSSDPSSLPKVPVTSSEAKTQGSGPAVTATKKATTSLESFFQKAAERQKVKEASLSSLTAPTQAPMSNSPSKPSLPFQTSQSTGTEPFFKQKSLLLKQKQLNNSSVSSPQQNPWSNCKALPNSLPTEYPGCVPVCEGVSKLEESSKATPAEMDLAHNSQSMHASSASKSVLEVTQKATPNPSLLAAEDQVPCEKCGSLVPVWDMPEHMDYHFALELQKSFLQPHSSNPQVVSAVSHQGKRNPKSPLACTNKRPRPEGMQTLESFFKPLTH
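Pol eta (10 nM) was preincubated with compounds for 15 min at room temperature, after which fluorescent replication substrate (50 nM final) was added to start the reaction. Fluorescence was read kinetically at 0 and 10 min.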
Pol kappa inh-1: DNA polymerase kappa (human) inhibition; Q9UBT6; purified Pol kappa, fluorescent DNA synthesis assay, 10 min; Potency, µM (highest dose often 107 µM), for the others: top-dose activity, negative = inhibition, hits mostly inhibitors; 400,000 compounds, 0.53% hits; AID 588579; also: potency is read from the fitted curve at half-maximal effect; % is scaled to controls: 0 for no effect and ±100 for the full control effect
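Fluorescent qHTS in 1536-well format: enzyme (10 nM) and compound sat 15 min at room temperature before 50 nM substrate (final) was added. Signal taken at 0 and 10 min; no-enzyme buffer wells were negative controls.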
POLB inh: blocks human DNA polymerase beta activity | P06746 | Pol beta primer extension/strand displacement, fluorescence kinetic | Potency, µM (top dose mostly 114 µM), for the others: at the top dose activity change, negative = inhibition, actives largely listed as inhibitors | 340,000 compounds, 1.3% hits | AID 485314; also: potency is read from the fitted curve at half-maximal effect; % is scaled to controls: 0 for no effect and ±100 for the full control effect
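Enzyme-only controls used 10 nM Pol beta; buffer lacking enzyme served as negative control. Compound preincubated 15 min, then 50 nM substrate added; 0 and 10 min reads at room temperature.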
FEN1 inhibitor: inhibitors of human flap endonuclease 1. Recombinant FEN1 flap cleavage, fluorescence, 15 min. Potency, µM (highest dose often 114 µM), for the others: at the top dose activity change, negative = inhibition, usual class: inhibitors. P39748. 390,000 compounds, 0.35% hits; also: potency is read from the fitted curve at half-maximal effect; % is scaled to controls: 0 for no effect and ±100 for the full control effect; nearly all actives have a fitted effect of over 65% in size
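Steps: FEN1 (10 nM) dispensed; compound added by pin tool; 15 min at room temperature; substrate added to 50 nM final; reads at 0 min and 15 min; data normalized and fitted (four-parameter Hill).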
Pol iota inh: blocks human DNA polymerase iota activity; Q9UNA4; Pol iota fluorescent replication assay, 10 min; Potency, µM (top dose mostly 115 µM), for the others: top-dose activity, negative = inhibition, most hits filed as inhibitors; 390,000 compounds, 1% hits; also: potency is read from the fitted curve at half-maximal effect
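Pol iota at 10 nM preincubated 15 min with compounds at room temperature; reaction started with fluorescent substrate, 50 nM final. Fluorescence read kinetically at 0 and 10 min; buffer-only wells as negative control.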
PGK validate: blocks T. brucei phosphoglycerate kinase; shares compounds with Pol kappa inh-1; TbPGK coupled GAPDH assay, Kinase-Glo luminescence; Potency, µM (titrated, usually from 57.5 µM), without a hit: at the highest dose activity change, negative = inhibition, actives largely listed as inhibitors; 500 compounds, 79% hits; also: potency is read from the fitted curve at half-maximal effect; % is scaled to controls: 0 for no effect and ±100 for the full control effect; nearly all actives have a fitted effect of over 65% in size
POLI cherry-pick: Confirm cherry-picked inhibitors of human polymerase iota. shares compounds with Pol kappa inh-1. Pol iota primer extension, TAMRA/BHQ fluorescence. Potency, µM, actives largely listed as inhibitors. 1,500 compounds, 77% hits; also: potency is read from the fitted curve at half-maximal effect
GALK confirm: galactokinase (human) inhibition, confirmation; shares compounds with Pol eta inh-1; purified GALK, Kinase-Glo ATP depletion luminescence; Potency, µM (top dose mostly 115 µM), without a hit: at the top dose activity, negative = inhibition, hits mostly inhibitors; 150 compounds, 70% hits; AID 2015
GALK redox cs: redox cycling activity in phenol red-HRP assay | shares compounds with Pol eta inh-1 | Phenol red-HRP H2O2 redox cycling, absorbance 600 nm | Potency, µM (highest dose often 115 µM), for the others: top-dose activity change, negative = H2O2 signal, usual class: inhibitors | 150 compounds, 40% hits | AID 2035
HEK293 viability: counter-screen for GALK inhibitors: HEK293 cell cytotoxicity | shares compounds with Pol eta inh-1 | Potency, µM (doses to about 46.1 µM), without a hit: at the highest dose activity change, negative = cytotoxicity, actives largely listed as inhibitors | 170 compounds, 10% hits | HEK-293 viability, ATP luminescence (CellTiter-Glo), 24/48 h | AID 2547; also: potency is read from the fitted curve at half-maximal effect; % is scaled to controls: 0 for no effect and ±100 for the full control effect
Pol kappa inh-2: Pol kappa (human) inhibition, cherry-pick confirmation. Potency, µM, actives largely listed as inhibitors. shares compounds with Pol eta inh-1. AID 720501. purified Pol-kappa, fluorescent strand-displacement substrate. 920 compounds, 76% hits; also: potency is read from the fitted curve at half-maximal effect
Pol eta inh-2: confirmation of human DNA polymerase eta inhibitors; shares compounds with Pol eta inh-1; Pol eta primer extension, TAMRA/BHQ fluorescence, 10 min; 2,600 compounds, 64% hits; Potency, µM, most hits filed as inhibitors; also: potency is read from the fitted curve at half-maximal effect
Starred values were filed as active, the others as inactive; u = inconclusive; x = not tested or not shown; [ ] = another dose, or the depositor's remark. Calls follow the shape of the dose curve; as a rule, active = well fitted curve in the direction sought with a large enough effect; inconclusive = small, poorly fitted or top-dose-only effect, or another doubt; inactive = no such curve, though single readings can be large; an effect the other way counts as inactive or inconclusive.

SMILES | WRN inhibitor | Pol eta inh-1 | Pol kappa inh-1 | POLB inh | FEN1 inhibitor | Pol iota inh | POLI cherry-pick | Pol eta inh-2 | others
CCN(c1ccc(OC)cc1)S(=O)(=O)c1c(C(=O)N2CCCCCC2)c(C)n(C)c1C | x | -8.0% | 1.2% | 14.8% | -0.8% | 19.4% | x | x
Cn1nc(-c2ccccn2)nc2c(=O)n(C)c(=O)nc1-2 | -7.8% | 0.708µM* | 5.5% | u | -4.9% | -96.1% | x | x | PGK validate=1.63µM*;GALK confirm=2.66µM*;GALK redox cs=2.66µM*;HEK293 viability=3.97µM*
O=C(O)C(c1ccccc1)N1C(=O)/C(=C\c2ccc(-c3ccccc3Cl)o2)SC1=S (centres undefined) | 50.1µM* | 39.8µM* | -12.3% | u | 50.1µM* | 11.2µM* | 59.7* | 37.9* | PGK validate=8.19µM*;Pol kappa inh-2=10.6*
O=C(Cn1ncc(Cl)c(Cl)c1=O)N1CCOCC1 | 3.4% | -18.2% | -6.7% | 1.3% | -1.7% | 43.1% | x | x
CC(=O)Nc1nnc(SCc2cc(=O)c3cc(C)ccc3[nH]2)s1 | x | 50.1µM* | -2.5%[60.1 µM] | 39.8µM* | -11.5% | 79.4µM* | 67* | u | Pol kappa inh-2=16.8*
COc1ccc(C2CC(c3ccccc3)Oc3cc4c(cc32)OCO4)cc1 (centres undefined) | x | x | -2.2% | x | u | u | x | x
O=C(COc1ccccc1Cl)Nc1ccc(OCc2cc(=O)n3ccsc3n2)cc1 | x | -9.0% | -7.9% | 31.3% | -6.9% | 31.4% | x | x
CC1=NN(c2ccc(C(=O)O)c(N)c2)C(=O)C1 | -17.4%[57.1 µM] | 22.4µM* | 89.1µM* | 10µM* | -35.1% | 1.26µM* | 59.7* | 33.8*
O=C(O)c1cc(-c2ccc(/C=C3\NC(=O)N(c4ccccc4)C3=O)o2)ccc1Cl | u | 3.98µM* | 44.7µM* | 22.4µM* | u | u | 33.6* | 15.1*
CCOC(=O)c1cnc2ccc(OC)cc2c1NCCc1ccccc1 | x | x | -26.8% | -14.6% | u | u | x | x
Cc1ccc(CNc2ccc(O)cc2)cc1 | u | 28.2µM* | u | u | u | 3.55µM* | u | u
O=C(NCCC1=CCCCC1)c1ccc2c(c1)N(Cc1ccc(Cl)cc1)C(=O)c1ccccc1S2(=O)=O | x | -19.9% | -9.3% | 14.4% | -16.7% | 22.0% | x | x
COc1ccc(NC(=O)c2cccc(N3CCCS3(=O)=O)c2)cc1 | x | -13.8% | -1.1% | 8.6% | 20.1% | 37.3% | x | x
Cc1cc[n+](-c2[nH]c(=O)sc2/C=N/N=C(\[O-])c2ccncc2)cc1 | 0.3%[11.6 µM] | 79.4µM* | u | u | -26.5% | 39.8µM* | 53.2* | 75.7*
CCn1c(SCC(=O)N/N=C/C(C)=C/c2ccco2)nnc1-c1ccccc1 | u | 89.1µM* | u | u | -20.5% | u | 59.7* | u
O=C(NCCn1cc(SCc2ccc(Br)cc2)c2ccccc21)c1cccs1 | x | -23.3% | -0.3% | -1.2% | 0.9% | 8.2% | x | x
CC(C)CC(NC(=O)c1ccccc1)C(=O)N/N=C/c1ccco1 (centres undefined) | -12.9% | 14.1µM* | u | 89.1µM* | -0.7% | u | x | u | PGK validate=u
CC1=C(C)C(=O)C(N2CCOCC2)=CC1=O | -0.3% | 3.3% | -19.6% | 81.1% | 0.2% | 8.0% | x | x
Cc1cccc(NC(=O)Cn2c(O)c(N=NC(=O)c3ccccc3O)c3ccccc32)c1 | u | 44.7µM* | -15.4% | 15.8µM* | -33.9% | 90.6% | 47.4* | u
Cc1c(C)n(C(=O)CSc2nc3ccccc3[nH]2)c2ccccc12 | u | u | u | 8.91µM* | -9.4% | u | u | 37.9*
O=C(N/N=C/c1ccco1)c1cc(-c2ccc(Cl)s2)[nH]n1 | -16.1% | -8.5% | -29.5% | u | -15.5% | u | x | x
CCc1ccccc1N(C)C | x | x | 11.8% | x | 8.1% | 26.3% | x | x
O=C(O)c1ccc(COc2ccc3ccccc3c2/C=C2/NC(=O)N(Cc3ccc(F)cc3)C2=O)cc1 | 79.4µM* | 31.6µM* | u | 22.4µM* | u | -3.8% | u | u | Pol kappa inh-2=37.7*
O=C(CSc1nnc(SCc2ccc(Cl)cc2)s1)N/N=C/c1c[nH]c2ccccc12 | u | 3.16µM* | u | 8.91µM* | u | 10µM* | 8.44* | 19*
O=C(CSc1nnc(-c2ccc(Cl)cc2)o1)Nc1ccc(F)cc1 | x | -8.0% | 4.6% | -17.3% | -0.6% | 43.9% | x | x
Cn1c2ccccc2c(=O)c2ccc(Cl)cc21 | 0.5% | -4.3% | x | x | x | x | x | x
CC(NC(=O)COC(=O)c1cc([N+](=O)[O-])ccc1N1CCOCC1)c1ccccc1 (centres undefined) | -15.4% | -21.3% | -5.2% | -0.8% | -6.4% | 22.4% | x | x
CCOc1nc(Nc2ccc(OC)cc2)nc(OCC)n1 | -34.0%[57.1 µM] | 20µM* | u | 1.2% | -8.9% | u | 67* | u
Oc1ccc(N=Nc2c(O)ccc3ccccc23)cc1 | -26.5% | -8.3% | -6.6% | -14.0% | -20.5% | -2.4% | x | x
